Assay [1] has as its system Wnt5a (protein binding on small-molecule microarray). In words: Wnt5a binders on small-molecule microarray, primary screen, biophysical, 635/667 nm fluorescence (AID 1142).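 Note: fluorescence read at 667 nm with signal to noise per printed feature.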 The conditions noted are these: 635 nm fluorescence, higher = more signal.
Assay [2] in a line: cell viability in Huh7 cells, primary screen, cytotoxicity control for HCV replication inhibitor project, CellTiter-Glo luminescence, basal, 48 h (AID 1143).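 Note: Huh7 hepatoma cells carrying a hepatitis C replication reporter with no stimulus; test concentration not given here.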 Conditions: Huh7 HCV replicon, higher = more signal, called active from +8 up or from −8 down. Background: Cellular ATP, detected with luciferase, serves as a proxy for viable cell number.
Assay [3] can be described thus: P. aeruginosa biofilm formation inhibitors, primary screen, PAO1 strain, BacTiter-Glo luminescence, LB-PBS (AID 1144). The conditions noted are these: 12 h, higher = more signal.
Assay [4] in a line: CREB reporter modulators without forskolin, primary screen, cell-based, PC12, CRE-LacZ reporter, unstimulated (AID 1145). Conditions: no forskolin, luminescence, 4.5 h, higher = more signal, called active from +8 up or from −8 down.
A short description of assay [5]: CREB reporter modulators under forskolin, primary screen, cell-based, PC12, CRE-LacZ reporter, forskolin-stimulated (AID 1146).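 Note: PC12 cells with 6xCRE LacZ reporter stimulated by forskolin 10 µM; beta-galactosidase reporter signal reflecting CREB driven transcription.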 Conditions: luminescence, 4.5 h, higher = more signal, called active from +8 up or from −8 down.
Assay [6] addresses Streptavidin (Streptomyces avidinii) (UniProt P22629). In words: streptavidin binders on small-molecule microarray, primary screen, artefact control for SMM compound annotation, biophysical, 635/667 nm fluorescence (AID 1147).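 Note: signal reflects streptavidin binding to arrayed compounds as a control protein.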 The conditions noted are these: streptavidin binding, higher = more signal.
Assay [7] is described as follows: small-molecule binders of probe aInhba, primary screen, biochemical, small-molecule microarray, 635/667 nm fluorescence (AID 1148).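 Note: score merges 667nm spot fluorescence with signal-to-noise for antibody binding to printed compounds.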 The conditions noted are these: higher = more signal.
Assay [8] deals with Torsin-1A (Homo sapiens) (UniProt O14656). In words: torsin A binders from cell lysate, primary screen, small-molecule microarray, wild-type, 635/667 nm (AID 1149). Conditions: COS7 hTOR1A-WT lysate, 635 nm fluorescence, higher = more signal.
Chain of Torsin-1A (Homo sapiens) (O14656 whole entry, looked up): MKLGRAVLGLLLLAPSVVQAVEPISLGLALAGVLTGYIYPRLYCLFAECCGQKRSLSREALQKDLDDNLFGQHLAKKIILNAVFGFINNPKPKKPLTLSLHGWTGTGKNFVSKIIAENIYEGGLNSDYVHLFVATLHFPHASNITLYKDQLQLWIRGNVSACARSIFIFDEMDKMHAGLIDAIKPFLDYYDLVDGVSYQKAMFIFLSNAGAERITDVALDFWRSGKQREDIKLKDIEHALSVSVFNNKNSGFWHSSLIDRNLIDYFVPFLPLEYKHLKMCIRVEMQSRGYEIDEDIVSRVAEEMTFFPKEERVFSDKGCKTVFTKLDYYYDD
For assay [9] the target is unchanged. In words: small-molecule binders of mutant TOR1A in lysate, primary screen, cell lysate, small-molecule microarray, COS7 lysate, 635/667 nm fluorescence (AID 1150).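 Note: score pools 667 nm emission and signal to noise measuring lysate protein binding.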 Conditions: COS7 hTOR1A mutant lysate, 635 nm fluorescence, higher = more signal.
The test system of assay [10] is Sonic hedgehog protein (Shh). The assay can be described thus: small-molecule binders of Shh protein, primary screen, biochemical, small-molecule microarray, 635/667 nm fluorescence (AID 1151).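 Note: Shh protein binding to compounds spotted on small-molecule microarray slides; score combines spot fluorescence intensity with signal-to-noise across triplicate slides.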 The conditions noted are these: small-molecule microarray binding, 635 nm fluorescence; higher = more signal.

Active and inactive are the calls of the source. Unless noted, the rule behind the calls is not given here.

Chain of Streptavidin (Streptomyces avidinii) (P22629 whole entry, looked up): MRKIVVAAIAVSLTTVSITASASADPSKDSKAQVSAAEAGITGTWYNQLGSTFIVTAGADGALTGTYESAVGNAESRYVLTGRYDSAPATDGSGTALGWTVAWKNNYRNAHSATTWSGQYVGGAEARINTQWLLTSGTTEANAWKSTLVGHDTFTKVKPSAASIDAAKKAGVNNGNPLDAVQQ

As for `O=C1O[C@@H](c2ccccc2)[C@@H](c2ccccc2)N2[C@@H](c3ccc(OCCO)cc3)[C@]3(C(=O)Nc4ccc(C#CC5(O)CCCCCC5)cc43)[C@@H](C(=O)Nc3nc4ccccc4s3)[C@H]12`, the composite z-score in [1] worked out at 0.41; in [6], 1.44; in assay [7], 0.0945; in the assay with Torsin-1A (Homo sapiens) [8] it was 1.14; with Torsin-1A (Homo sapiens) [9], 0.985; in [10], 1.11. Moreover, the z-score was -1.6 (inactive) in [2], -0.213 (inactive) in assay [3], 0.685 (inactive) in assay [4] and -0.0048 (inactive) in assay [5].
`COC(=O)c1cccc([C@H]2OC(=CC(=O)OC(C)C)C[C@@H](c3cccc(C(=O)OC)c3)O2)c1`: the composite z-score in assay [1] was 1.19; in assay [6], 1.21; in assay [7], 0.0649; with Torsin-1A (Homo sapiens) [8], 1.64; in the assay with Torsin-1A (Homo sapiens) [9], 1.53; in [10], 1. Also, the z-score in assay [2] was -2.17 (inactive); in [3], 0.111 (inactive); in assay [4], 1.26 (inactive); in [5] it was 1.05 (inactive).
Regarding `[N-]=[N+]=Nc1ccccc1[C@@H]1OC(c2ccc(OCCCO)cc2)=N[C@]1(Cc1ccccc1)C(=O)NCCN1CCOCC1`, the composite z-score in [1] was 0.458; in [6] it was 1.29; in [7], 0.347; with Torsin-1A (Homo sapiens) [8] it was 0.612; with Torsin-1A (Homo sapiens) [9], 1.25; in assay [10], -0.368. In addition, the z-score is -5.28 (inactive) in assay [2], -0.528 (inactive) in assay [3], 0.4 (inactive) in assay [4] and -1.37 (inactive) in assay [5].
As to `COc1ccc(C(=O)Nc2cccc(CN3C(=O)[C@@]4(O[C@@H](CC(=O)N5CCC[C@H]5CO)[C@H]([Si](C)(C)c5ccc(OC)cc5)[C@H]4C)c4ccccc43)c2)cc1`, the composite z-score in [1] was 0.107; in assay [6], 0.621; in assay [7] it was -0.0454; in the assay with Torsin-1A (Homo sapiens) [8], 0.313; with Torsin-1A (Homo sapiens) [9] it was 1.15; in assay [10] it was 1.26. Moreover, the z-score in assay [2] was -4.18 (inactive); in assay [3], -0.601 (inactive); in assay [4] it was 1.69 (inactive); in assay [5] it was -1.55 (inactive).
For `C=CCOC(=O)[C@@H]1[C@H]2C(=O)O[C@H](c3ccccc3)[C@H](c3ccccc3)N2[C@H](c2ccc(OCCOC(=O)[C@H]3C[C@H]4C(=O)NCC(=O)N4[C@H]3c3cccc(OCCO)c3)cc2)[C@@]12C(=O)Nc1ccc(I)cc12`, the composite z-score stood at 0.569 in [1]; 0.808 in assay [6]; 0.0228 in assay [7]; 0.724 with Torsin-1A (Homo sapiens) [8]; 0.702 in the assay with Torsin-1A (Homo sapiens) [9]; 1.88 in assay [10]. The z-score is -0.357 (inactive) in assay [2], -0.71 (inactive) in assay [3], -0.264 (inactive) in [4] and -0.0891 (inactive) in assay [5].
For `C=C(CCCC)/C(=C/C[C@@H](OC(C)=O)c1ccc(CO)o1)c1cnc2ccccc2c1`, the composite z-score was determined as 0.401 in assay [1]; 0.843 in assay [6]; 0.0536 in [7]; 1.18 in the assay with Torsin-1A (Homo sapiens) [8]; 1.13 with Torsin-1A (Homo sapiens) [9]; 1.39 in assay [10]. Moreover, the z-score in [2] is -0.257 (inactive); in assay [3], -0.134 (inactive); in assay [4], 2.76 (inactive); in [5], 0.128 (inactive).
On to `CO[C@H]1O[C@H](CO)[C@@H](OC(=O)Nc2ccccc2)[C@H](OC(=O)Nc2ccccc2)[C@H]1OC(=O)Nc1ccccc1`, for which the composite z-score in [1] is 0.664; in assay [6], 0.0545; in assay [7], 0.0343; with Torsin-1A (Homo sapiens) [8], -0.196; with Torsin-1A (Homo sapiens) [9], 1.07; in assay [10], 0.78. In addition, the z-score in assay [2] was -4.39 (inactive); in assay [3], -1.41 (inactive); in [4], 1.04 (inactive); in assay [5], -2.64 (inactive).
With `COCCCN1C(=O)[C@@]2(c3ccc([N+](=O)[O-])cc3)CC(=O)N(CC34CC5CC(CC(C5)C3)C4)[C@@H]2c2ccc(CO)cc21`, the composite z-score in assay [1] was -0.15; in [6] it was 0.135; in assay [7] it was -0.138; with Torsin-1A (Homo sapiens) [8], -0.323; with Torsin-1A (Homo sapiens) [9] it was -0.0458; in assay [10] it was 0.791. Also, the z-score in assay [2] was -0.636 (inactive); in assay [3], -0.453 (inactive); in assay [4], -1.32 (inactive); in assay [5], -0.556 (inactive).
As for `C=CC[C@@]1(C(=O)N(C)C)N=C(c2ccc(OCCCO)cc2)O[C@@H]1c1ccccc1CN=[N+]=[N-]`, the composite z-score worked out at 0.615 in [1]; 1.35 in [6]; 0.143 in assay [7]; 0.886 in the assay with Torsin-1A (Homo sapiens) [8]; 1.17 with Torsin-1A (Homo sapiens) [9]; 0.38 in assay [10]. Moreover, the z-score is -2.89 (inactive) in [2], 1.1 (inactive) in [3], 0.754 (inactive) in assay [4] and -0.357 (inactive) in assay [5].
Regarding `CN(C)CCCC[C@@H]1NC(=O)[C@@H]2C[C@H](C(=O)NCCCCCN)[C@H](c3cccc(OCCO)c3)N2C1=O`, the composite z-score is 0.132 in assay [1]; 0.909 in assay [6]; -0.101 in assay [7]; 0.433 in the assay with Torsin-1A (Homo sapiens) [8]; 0.0162 in the assay with Torsin-1A (Homo sapiens) [9]; 1.58 in [10]. For the same molecule, the z-score is -0.716 (inactive) in assay [2], -0.241 (inactive) in assay [3], -0.118 (inactive) in assay [4] and -0.469 (inactive) in assay [5].
For the molecule `CCCC[C@H]1OB(O)C[C@H]2C1=C(COc1ccccc1)C[C@H]1C(=O)C=CC(=O)[C@H]12`, the composite z-score was 0.119 in assay [1]; 0.0073 in assay [6]; -0.158 in [7]; 0.372 in the assay with Torsin-1A (Homo sapiens) [8]; 0.274 with Torsin-1A (Homo sapiens) [9]; 1.38 in assay [10]. Besides, the z-score in assay [2] was -0.578 (inactive); in [3], -0.327 (inactive); in assay [4], 6.38 (inactive); in assay [5], 2.07 (inactive).
For the molecule `CC(C)(C)N1CC=CC23O[C@@H]4/C=C\CCCOC(=O)C4[C@H]2C(=O)N(CCCCCO)[C@@H]3C1=O` (stereo not given in full), the composite z-score in assay [1] was -0.552; in assay [6] it was -0.573; in assay [7] it was -0.258; with Torsin-1A (Homo sapiens) [8], -0.185; in the assay with Torsin-1A (Homo sapiens) [9], -1.33; in [10], -0.58. Moreover, the z-score in assay [2] is -0.0495 (inactive); in assay [3] it was 1.27 (inactive); in [4], 0.191 (inactive); in [5], -0.311 (inactive).
Regarding `O=C1C2C=CC(C(O)c3ccc([N+](=O)[O-])cc3)N(Nc3ccccc3F)C2C(=O)N1c1ccccc1` (stereo not given), the composite z-score in assay [1] is 0.164; in [6], 0.428; in assay [7], 0.0028; with Torsin-1A (Homo sapiens) [8] it was 0.16; with Torsin-1A (Homo sapiens) [9], 0.52; in assay [10], -0.449. Besides, the z-score in [2] is -0.631 (inactive); in [3], -0.242 (inactive); in assay [4] it was 0.743 (inactive); in assay [5] it was 0.402 (inactive).
For `COCCOC(=O)N1C(=O)[C@@]2(c3cc(C#CCCO)ccc31)[C@H](c1ccc(OCCO)cc1)N1[C@H](c3ccccc3)[C@H](c3ccccc3)OC(=O)[C@H]1[C@@H]2C(=O)N1CCCCCCC1`, the composite z-score in assay [1] was determined as 0.827; in assay [6], 1.79; in assay [7], 1.48; with Torsin-1A (Homo sapiens) [8] it was 0.862; with Torsin-1A (Homo sapiens) [9], 0.726; in assay [10], 1.97. Moreover, the z-score in assay [2] was -1.31 (inactive); in assay [3] it was 0.542 (inactive); in assay [4], -0.459 (inactive); in [5] it was 2.51 (inactive).
As for `[N-]=[N+]=Nc1ccccc1C[C@]1(C(=O)N2CCOCC2)N=C(c2ccc(OCCCO)cc2)O[C@H]1c1ccccc1N=[N+]=[N-]`, the composite z-score in assay [1] was 0.936; in [6], 1.79; in [7], 0.0757; in the assay with Torsin-1A (Homo sapiens) [8] it was 1.32; with Torsin-1A (Homo sapiens) [9], 0.946; in assay [10] it was 1.76. Also, the z-score in [2] is -4.16 (inactive); in assay [3], -0.781 (inactive); in [4], 0.0686 (inactive); in assay [5], -2.38 (inactive).

For the origin of these results see PubChem BioAssay.
